# According to publication PMC7862700, “An all-to-all approach to the identification of sequence-specific readers for epigenetic DNA modifications on cytosine”:
# What was measured:
# Experiment in all cases: DAPPL (digital affinity profiling via proximity ligation, sequencing); 10 mM Tris-HCl pH 7.5, 50 mM NaCl, 1 mM DTT, 4% glycerol, room temperature, 30 min; GST-TFs on glutathione beads, 16-mer random dsDNA library, 0.1% formaldehyde crosslink after washing; high values mean tight binding
# Conditions in all cases: protein: recombinant; tags: N-terminal GST; dsDNA, one strand shown
# ELK1 = molecular target: T1, ELK1 (Homo sapiens, UniProt P19419 1-428)
# T1 sequence: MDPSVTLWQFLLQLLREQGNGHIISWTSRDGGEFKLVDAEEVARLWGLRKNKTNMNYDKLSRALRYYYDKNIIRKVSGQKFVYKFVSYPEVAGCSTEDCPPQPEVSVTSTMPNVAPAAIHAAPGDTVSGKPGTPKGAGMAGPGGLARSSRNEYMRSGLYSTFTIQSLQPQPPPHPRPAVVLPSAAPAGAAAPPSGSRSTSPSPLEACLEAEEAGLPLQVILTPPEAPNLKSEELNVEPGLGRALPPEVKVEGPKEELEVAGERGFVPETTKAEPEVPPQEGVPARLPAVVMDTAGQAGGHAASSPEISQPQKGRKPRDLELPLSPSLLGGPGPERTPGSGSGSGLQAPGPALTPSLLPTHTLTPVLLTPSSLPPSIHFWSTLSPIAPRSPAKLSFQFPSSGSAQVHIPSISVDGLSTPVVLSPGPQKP
# Method in brief: (§1)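 Human transcription factors fused to GST were expressed in yeast, captured on glutathione beads, given DNA barcodes and pooled with a GST-only negative control. Pools were incubated with 200 nmole of a 16-mer random double-stranded DNA library in Tris/NaCl/DTT/glycerol buffer at room temperature for 30 min. They were then washed, crosslinked with 0.1% formaldehyde, proximity-ligated (BsaI/T4 ligase, 1 h, 37 °C), PCR-amplified and sequenced on an Illumina NextSeq500. Binding signal is each 6-mer's read frequency for a factor divided by its frequency for the GST control.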
# GABPA = molecular target: T2, GABPA (Homo sapiens, UniProt Q06546 1-454)
# T2 sequence: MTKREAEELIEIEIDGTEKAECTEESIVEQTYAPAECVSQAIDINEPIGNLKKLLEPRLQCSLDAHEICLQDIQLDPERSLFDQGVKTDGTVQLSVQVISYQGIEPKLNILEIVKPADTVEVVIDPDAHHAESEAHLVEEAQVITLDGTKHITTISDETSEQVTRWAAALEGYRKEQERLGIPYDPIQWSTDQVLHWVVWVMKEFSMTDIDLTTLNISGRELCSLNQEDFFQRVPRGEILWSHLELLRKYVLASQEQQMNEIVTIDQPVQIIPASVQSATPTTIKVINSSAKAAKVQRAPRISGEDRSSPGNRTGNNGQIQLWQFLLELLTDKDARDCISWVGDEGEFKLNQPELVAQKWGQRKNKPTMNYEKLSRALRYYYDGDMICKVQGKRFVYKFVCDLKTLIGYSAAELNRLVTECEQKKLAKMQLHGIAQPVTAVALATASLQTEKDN
# Method in brief: as §1
# ERG = molecular target: T3, ERG (Homo sapiens, UniProt P11308 1-479)
# T3 sequence: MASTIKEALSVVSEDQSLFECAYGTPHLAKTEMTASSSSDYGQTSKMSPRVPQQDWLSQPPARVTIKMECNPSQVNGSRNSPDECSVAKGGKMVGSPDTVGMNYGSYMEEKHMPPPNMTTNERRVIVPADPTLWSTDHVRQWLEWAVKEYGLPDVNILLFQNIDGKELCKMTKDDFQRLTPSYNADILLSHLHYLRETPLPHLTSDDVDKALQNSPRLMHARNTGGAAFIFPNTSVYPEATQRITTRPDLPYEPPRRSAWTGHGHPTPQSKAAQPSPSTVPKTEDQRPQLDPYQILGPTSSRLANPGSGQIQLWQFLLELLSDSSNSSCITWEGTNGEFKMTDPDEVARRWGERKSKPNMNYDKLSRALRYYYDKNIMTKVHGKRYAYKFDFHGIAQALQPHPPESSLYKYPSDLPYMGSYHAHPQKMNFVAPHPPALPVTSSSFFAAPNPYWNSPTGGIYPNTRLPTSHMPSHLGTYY
# Method in brief: as §1
# ELF1 = ELF1 (Homo sapiens, UniProt P32519 1-619)
# Method in brief: as §1
# EHF = molecular target: T4, EHF (Homo sapiens, UniProt Q9NZC4 1-300)
# T4 sequence: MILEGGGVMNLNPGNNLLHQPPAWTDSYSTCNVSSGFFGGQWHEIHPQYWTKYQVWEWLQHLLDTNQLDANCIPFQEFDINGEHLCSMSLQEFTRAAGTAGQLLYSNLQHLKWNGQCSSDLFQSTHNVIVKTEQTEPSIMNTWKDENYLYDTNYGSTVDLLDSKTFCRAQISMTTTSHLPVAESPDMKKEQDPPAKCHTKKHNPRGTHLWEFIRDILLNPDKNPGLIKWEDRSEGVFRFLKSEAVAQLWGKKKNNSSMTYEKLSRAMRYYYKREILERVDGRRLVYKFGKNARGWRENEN
# Method in brief: as §1
# SPIB = SPIB (Homo sapiens, UniProt Q01892 1-262)
# Method in brief: as §1
# ELK3 = molecular target: T5, ELK3 (Homo sapiens, UniProt P41970 1-407)
# T5 sequence: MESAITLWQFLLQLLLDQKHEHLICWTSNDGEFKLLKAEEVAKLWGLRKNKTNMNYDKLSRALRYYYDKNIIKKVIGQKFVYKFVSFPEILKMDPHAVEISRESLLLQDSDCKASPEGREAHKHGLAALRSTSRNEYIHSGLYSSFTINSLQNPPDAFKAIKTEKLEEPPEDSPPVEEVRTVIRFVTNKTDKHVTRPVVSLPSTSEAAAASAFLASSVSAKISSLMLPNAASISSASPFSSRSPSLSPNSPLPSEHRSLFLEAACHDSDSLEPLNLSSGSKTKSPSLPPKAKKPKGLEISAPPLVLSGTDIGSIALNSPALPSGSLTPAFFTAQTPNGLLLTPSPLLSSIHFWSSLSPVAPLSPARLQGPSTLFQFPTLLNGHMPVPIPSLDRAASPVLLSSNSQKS
# Method in brief: as §1
# FEV = molecular target: T6, FEV (Homo sapiens, UniProt Q99581 1-238)
# T6 sequence: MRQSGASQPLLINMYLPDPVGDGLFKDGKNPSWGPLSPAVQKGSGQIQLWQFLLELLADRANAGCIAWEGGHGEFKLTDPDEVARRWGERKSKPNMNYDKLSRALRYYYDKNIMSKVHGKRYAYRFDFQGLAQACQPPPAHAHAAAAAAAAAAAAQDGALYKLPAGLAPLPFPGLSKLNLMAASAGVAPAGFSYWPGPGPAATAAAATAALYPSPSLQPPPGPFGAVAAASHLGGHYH
# Method in brief: as §1
# ETV5 = ETV5 (Homo sapiens, UniProt P41161 1-510)
# Method in brief: as §1
# ELF4 = ELF4 (Homo sapiens, UniProt Q99607 1-663)
# Method in brief: as §1
# Sequence of SPIB (Q01892 whole entry): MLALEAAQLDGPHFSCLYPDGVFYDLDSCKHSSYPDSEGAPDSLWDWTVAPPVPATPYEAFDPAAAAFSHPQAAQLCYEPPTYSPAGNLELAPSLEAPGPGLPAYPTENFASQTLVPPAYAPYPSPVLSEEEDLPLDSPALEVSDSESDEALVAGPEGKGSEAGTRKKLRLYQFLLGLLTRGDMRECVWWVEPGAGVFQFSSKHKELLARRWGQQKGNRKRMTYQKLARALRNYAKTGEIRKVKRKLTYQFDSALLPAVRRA
# Sequence of ELF4 (Q99607 whole entry): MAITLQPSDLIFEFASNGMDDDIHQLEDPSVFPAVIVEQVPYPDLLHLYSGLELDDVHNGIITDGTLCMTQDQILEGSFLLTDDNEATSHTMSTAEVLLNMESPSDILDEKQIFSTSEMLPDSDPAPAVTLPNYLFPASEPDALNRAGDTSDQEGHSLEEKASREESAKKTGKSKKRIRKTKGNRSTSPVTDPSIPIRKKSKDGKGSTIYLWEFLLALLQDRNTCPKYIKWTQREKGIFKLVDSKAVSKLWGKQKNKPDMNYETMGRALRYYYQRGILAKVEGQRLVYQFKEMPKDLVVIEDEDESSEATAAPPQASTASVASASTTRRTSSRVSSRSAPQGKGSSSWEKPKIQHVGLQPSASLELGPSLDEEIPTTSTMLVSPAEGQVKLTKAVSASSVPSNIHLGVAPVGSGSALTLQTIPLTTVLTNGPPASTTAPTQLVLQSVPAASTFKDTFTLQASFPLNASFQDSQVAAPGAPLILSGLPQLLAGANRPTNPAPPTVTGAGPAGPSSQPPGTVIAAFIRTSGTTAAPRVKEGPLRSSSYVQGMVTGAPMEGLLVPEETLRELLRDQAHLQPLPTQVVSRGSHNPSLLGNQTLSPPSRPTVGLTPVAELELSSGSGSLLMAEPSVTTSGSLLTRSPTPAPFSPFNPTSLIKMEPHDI
# Sequence of ELF1 (P32519 whole entry): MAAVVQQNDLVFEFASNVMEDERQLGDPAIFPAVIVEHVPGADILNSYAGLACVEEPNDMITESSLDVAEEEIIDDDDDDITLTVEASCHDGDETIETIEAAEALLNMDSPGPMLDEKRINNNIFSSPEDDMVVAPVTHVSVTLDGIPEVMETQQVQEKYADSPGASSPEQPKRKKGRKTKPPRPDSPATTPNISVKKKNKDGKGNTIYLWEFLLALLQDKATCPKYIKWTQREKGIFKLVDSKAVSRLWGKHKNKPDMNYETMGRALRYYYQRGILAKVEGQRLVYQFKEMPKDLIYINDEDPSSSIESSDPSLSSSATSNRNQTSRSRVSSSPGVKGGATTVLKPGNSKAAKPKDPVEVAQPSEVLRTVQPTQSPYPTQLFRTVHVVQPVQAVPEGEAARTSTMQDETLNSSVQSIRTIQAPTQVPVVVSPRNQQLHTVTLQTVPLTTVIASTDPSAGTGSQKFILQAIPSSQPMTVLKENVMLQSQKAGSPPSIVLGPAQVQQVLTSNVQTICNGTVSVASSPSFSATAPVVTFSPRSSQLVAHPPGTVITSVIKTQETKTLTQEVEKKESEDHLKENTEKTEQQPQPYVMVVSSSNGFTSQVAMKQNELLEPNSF
# Sequence of ETV5 (P41161 whole entry): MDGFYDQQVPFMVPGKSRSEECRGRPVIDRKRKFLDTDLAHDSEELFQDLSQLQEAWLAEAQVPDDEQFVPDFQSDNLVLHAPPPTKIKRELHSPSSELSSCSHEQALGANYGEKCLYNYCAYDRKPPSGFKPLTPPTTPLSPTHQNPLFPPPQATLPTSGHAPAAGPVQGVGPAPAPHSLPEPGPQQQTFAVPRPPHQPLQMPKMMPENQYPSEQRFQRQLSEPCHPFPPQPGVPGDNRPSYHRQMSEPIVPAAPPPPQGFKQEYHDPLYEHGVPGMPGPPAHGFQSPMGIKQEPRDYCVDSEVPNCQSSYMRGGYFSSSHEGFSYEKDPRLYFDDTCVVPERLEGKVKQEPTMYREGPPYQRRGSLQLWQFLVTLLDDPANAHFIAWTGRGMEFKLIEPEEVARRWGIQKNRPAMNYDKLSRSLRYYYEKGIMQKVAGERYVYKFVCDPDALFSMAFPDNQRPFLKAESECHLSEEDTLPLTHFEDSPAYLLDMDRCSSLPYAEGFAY
sequence,measurement,setting,value
CAAACA,binding signal,ELK1,"1.15 fold enrichment (6-mer frequency, TF over GST control)"
same,binding signal,GABPA,"1.18 fold enrichment (6-mer frequency, TF over GST control)"
same,binding signal,ERG,"1.18 fold enrichment (6-mer frequency, TF over GST control)"
same,binding signal,ELF1,"1.08 fold enrichment (6-mer frequency, TF over GST control)"
same,binding signal,EHF,"1.09 fold enrichment (6-mer frequency, TF over GST control)"
same,binding signal,SPIB,"1.13 fold enrichment (6-mer frequency, TF over GST control)"
same,binding signal,ELK3,"1.17 fold enrichment (6-mer frequency, TF over GST control)"
same,binding signal,FEV,"1.1 fold enrichment (6-mer frequency, TF over GST control)"
same,binding signal,ETV5,"1.13 fold enrichment (6-mer frequency, TF over GST control)"
same,binding signal,ELF4,"1.14 fold enrichment (6-mer frequency, TF over GST control)"
